# Measured values published in PubChem BioAssay AID1159580 (chemical genetic matrix, 2015).
# Out of some 5,500 compounds screened, about 2,000 (36%) were called active. Inconclusive results (about 18%) are left out. Some of the results follow. Unmarked numbers belong to inactive results. Cut-off read from the data, not from the text of the source: active = normalized growth mostly below about 0.91 (no sharp cut-off); inconclusive = no clear call, values can overlap the other calls; inactive = mostly above about 0.92.
# Experiment: chemical genetic growth profiling, strain panel (AID 1159580);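 note: tested at 20 µM; growth read once vehicle control cultures reached saturation at 30 °C; 1 = growth at the plate median or of vehicle wells; lower values mean less growth of the strain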
# Details: growth OD
# [1] = S. cerevisiae deletion strains, locus YAL040C, strain CLN3, active compounds read low
# [2] = S. cerevisiae deletion strains, locus YCL061C, strain MRC1 (second series), active compounds read low
# [3] = S. cerevisiae deletion strains, locus YDR150W, strain NUM1, active compounds read low
# [4] = S. cerevisiae deletion strains, locus YDR363W, strain ESC2, active compounds read low
# [5] = S. cerevisiae deletion strains, locus YER002W, strain NOP16, active compounds read low
# [6] = S. cerevisiae deletion strains, locus YGR078C, strain PAC10, active compounds read low
# [7] = S. cerevisiae deletion strains, locus YMR263W, strain SAP30, active compounds read low
# [8] = S. cerevisiae deletion strains, locus YNL153C, strain GIM3, active compounds read low
# [9] = S. cerevisiae deletion strains, locus YNL175C, strain NOP13, active compounds read low
# [10] = S. cerevisiae deletion strains, locus YNL197C, strain WHI3, active compounds read low
# [11] = S. cerevisiae deletion strains, locus YNL224C, strain SQS1, active compounds read low
# [12] = S. cerevisiae deletion strains, locus YOR083W, strain WHI5 (second series), active compounds read low
# [13] = S. cerevisiae deletion strains, locus YPL055C, strain LGE1, active compounds read low
# [14] = S. cerevisiae deletion strains, locus YMR307W, strain GAS1, active compounds read low
# [15] = S. cerevisiae deletion strains, locus YNL322C, strain KRE1, active compounds read low
# [16] = S. cerevisiae deletion strains, locus YPL241C, strain CIN2, active compounds read low
# [17] = S. cerevisiae deletion strains, locus YAL013W, strain DEP1, active compounds read low
# [18] = S. cerevisiae deletion strains, locus YJR075W, strain HOC1, active compounds read low
# [19] = S. cerevisiae deletion strains, locus YGR229C, strain SMI1, active compounds read low
# [20] = S. cerevisiae deletion strains, locus YBR229C, strain ROT2, active compounds read low
# [21] = S. cerevisiae deletion strains, locus YDL101C, strain DUN1, active compounds read low
# [22] = S. cerevisiae deletion strains, locus YDL134C, strain PPH21, active compounds read low
# [23] = S. cerevisiae deletion strains, locus YEL061C, strain CIN8, active compounds read low
# [24] = S. cerevisiae deletion strains, locus YHR030C, strain SLT2, active compounds read low
# [25] = S. cerevisiae deletion strains, locus YHR087W, strain rtc3, active compounds read low
# [26] = S. cerevisiae deletion strains, locus YJR043C, strain POL32, active compounds read low
# [27] = S. cerevisiae deletion strains, locus YKL190W, strain CNB1, active compounds read low
# [28] = S. cerevisiae deletion strains, locus YLR039C, strain RIC1, active compounds read low
# [29] = S. cerevisiae deletion strains, locus YLR058C, strain SHM2 (second series), active compounds read low
# [30] = S. cerevisiae deletion strains, locus YLR085C, strain ARP6, active compounds read low
# [31] = S. cerevisiae deletion strains, locus YLR262C, strain YPT6, active compounds read low
# [32] = S. cerevisiae deletion strains, locus YML094W, strain GIM5, active compounds read low
# [33] = S. cerevisiae deletion strains, locus YMR219W, strain ESC1, active compounds read low
# [34] = S. cerevisiae deletion strains, locus YNL298W, strain CLA4 (second series), active compounds read low
# [35] = S. cerevisiae deletion strains, locus YNR030W, strain Alg12, active compounds read low
# [36] = S. cerevisiae deletion strains, locus YOL006C, strain TOP1, active compounds read low
# [37] = S. cerevisiae deletion strains, locus YPR135W, strain CTF4, active compounds read low
smiles,measurement,setting,value
CCCCCCCCCC(=O)NC(CN1CCOCC1)[C@H](O)c1ccccc1 (stereo partly drawn),normalized growth,[1],0.989
same,normalized growth,[2],0.987
same,normalized growth,[3],0.977
same,normalized growth,[4],0.942
same,normalized growth,[5],0.963
same,normalized growth,[6],0.97
same,normalized growth,[7],1
same,normalized growth,[8],0.941
same,normalized growth,[9],0.962
same,normalized growth,[10],0.944
same,normalized growth,[11],0.978
same,normalized growth,[12],0.971
same,normalized growth,[13],0.957
CC[C@H](NC(=O)c1c(C)c(-c2ccccc2)nc2ccccc12)c1ccccc1,normalized growth,[1],1.03
same,normalized growth,[3],0.987
same,normalized growth,[4],1.04
same,normalized growth,[5],1.02
same,normalized growth,[14],1.06
same,normalized growth,[8],0.979
same,normalized growth,[9],1.03
same,normalized growth,[10],1.04
same,normalized growth,[11],1
same,normalized growth,[15],0.995
same,normalized growth,[12],1.07
same,normalized growth,[16],0.987
CCCCCCCCCC[Si](C)(C)CCC(=O)NC(Cc1ccc(C)cc1)c1ccccc1 (stereo not drawn),normalized growth,[1],1.03
same,normalized growth,[4],0.974
same,normalized growth,[5],1.11 [resistant] (active)
same,normalized growth,[7],0.998
same,normalized growth,[14],1.01
same,normalized growth,[9],1.05
same,normalized growth,[11],1.17 [resistant] (active)
same,normalized growth,[13],1
N#C/C(=C\c1ccc(O)c(O)c1)C(=O)NCc1ccccc1,normalized growth,[17],0.997
same,normalized growth,[1],0.984
same,normalized growth,[2],1
same,normalized growth,[3],1
same,normalized growth,[4],1
same,normalized growth,[5],1.01
same,normalized growth,[6],1.01
same,normalized growth,[18],0.992
same,normalized growth,[7],1.01
same,normalized growth,[14],1
same,normalized growth,[8],1.02
same,normalized growth,[9],1.01
same,normalized growth,[10],1.02
same,normalized growth,[11],0.999
same,normalized growth,[12],1.03
same,normalized growth,[16],1
N#CC(C#N)=C(N)/C(C#N)=C/c1ccc(O)cc1,normalized growth,[1],0.962
same,normalized growth,[2],0.998
same,normalized growth,[4],0.999
same,normalized growth,[5],1
same,normalized growth,[6],1
same,normalized growth,[19],1.04
same,normalized growth,[18],0.957
same,normalized growth,[7],1
same,normalized growth,[14],1
same,normalized growth,[9],0.999
same,normalized growth,[10],0.989
same,normalized growth,[11],1
same,normalized growth,[15],0.99
same,normalized growth,[12],1.01
same,normalized growth,[13],1
CCOC(=O)/C(C#N)=C/c1ccc(Br)cc1,normalized growth,[17],0.971
same,normalized growth,[20],0.805 (active)
same,normalized growth,[21],0.875 (active)
same,normalized growth,[22],0.972
same,normalized growth,[3],0.893
same,normalized growth,[23],0.754 (active)
same,normalized growth,[6],0.903 (active)
same,normalized growth,[24],0.258 (active)
same,normalized growth,[25],0.821 (active)
same,normalized growth,"S. cerevisiae deletion strains, locus YJL187C, strain SWE1, active compounds read low",0.846 (active)
same,normalized growth,[26],0.851 (active)
same,normalized growth,[18],0.828 (active)
same,normalized growth,[27],0.804 (active)
same,normalized growth,[28],0.646 (active)
same,normalized growth,[29],0.977
same,normalized growth,[30],0.375 (active)
same,normalized growth,[31],0.72 (active)
same,normalized growth,[32],0.828 (active)
same,normalized growth,[33],0.926 (active)
same,normalized growth,[7],0.913
same,normalized growth,[8],0.836 (active)
same,normalized growth,[34],0.717 (active)
same,normalized growth,[15],0.967
same,normalized growth,[35],0.765 (active)
same,normalized growth,[36],0.593 (active)
same,normalized growth,[13],0.865
same,normalized growth,[16],0.717 (active)
same,normalized growth,[37],0.585 (active)
same,normalized growth,"S. cerevisiae strains, strain wild type, active compounds read low",0.954
O=[N+]([O-])c1ccc(Oc2cccc3cccnc23)cc1,normalized growth,[17],1.01
same,normalized growth,[20],1
same,normalized growth,[21],0.942
same,normalized growth,[22],0.993
same,normalized growth,[3],1
same,normalized growth,[23],0.98
same,normalized growth,[6],0.991
same,normalized growth,[24],0.736
same,normalized growth,[25],1
same,normalized growth,[26],0.98
same,normalized growth,[18],1.02
same,normalized growth,[28],0.805
same,normalized growth,[29],1
same,normalized growth,[30],0.959
same,normalized growth,[31],0.799 (active)
same,normalized growth,[32],0.991
same,normalized growth,[33],0.993
same,normalized growth,[7],1
same,normalized growth,[14],0.719
same,normalized growth,[8],0.848 (active)
same,normalized growth,[34],0.892
same,normalized growth,[15],1
same,normalized growth,[35],0.994
same,normalized growth,[36],0.872
same,normalized growth,[13],0.919
same,normalized growth,[16],0.854 (active)
same,normalized growth,[37],0.754
O=[N+]([O-])c1ccc(OCCCOc2ccc([N+](=O)[O-])cc2)cc1,normalized growth,[17],1
same,normalized growth,[20],0.978
same,normalized growth,[21],0.98
same,normalized growth,[3],0.988
same,normalized growth,[23],0.979
same,normalized growth,[6],0.991
same,normalized growth,[19],0.995
same,normalized growth,[24],0.91
same,normalized growth,[25],0.973
same,normalized growth,[26],1.01
same,normalized growth,[18],0.971
same,normalized growth,[27],1
same,normalized growth,[28],0.966
same,normalized growth,[29],0.975
same,normalized growth,[30],0.993
same,normalized growth,[31],0.969
same,normalized growth,[32],0.934
same,normalized growth,[33],0.983
same,normalized growth,[7],1.01
same,normalized growth,"S. cerevisiae deletion strains, locus YNL128W, strain TEP1, active compounds read low",0.996
same,normalized growth,[8],0.995
same,normalized growth,[34],0.961
same,normalized growth,[15],0.99
same,normalized growth,[35],0.979
same,normalized growth,[36],0.97
same,normalized growth,[13],1.02
same,normalized growth,[16],0.953
same,normalized growth,[37],0.932
